Data on 42 molecules can be found in PubChem BioAssay AID720504 (National Center for Advancing Translational Sciences (NCATS), 2013).

The structures appear in SMILES notation. About 10,000 (2.8%) of roughly 360,000 compounds were called active. Roughly 4% stayed inconclusive and do not appear here. The entries come from a sample that favours actives as a whole. Values without a mark were called inactive. The call rests on the fitted dose curve; in most records, active means well fitted inhibition curve with a large enough effect; inconclusive means small, poorly fitted or top-dose-only effect; inactive means flat fitted curve, though single readings scatter.
On the % scale 0 is the no-effect control and ±100 the full control effect; potency means the concentration at half of the fitted maximal effect.

Serine/threonine-protein kinase PLK1 (Homo sapiens), sequence (P53350 whole entry, looked up, the tested form may be a part): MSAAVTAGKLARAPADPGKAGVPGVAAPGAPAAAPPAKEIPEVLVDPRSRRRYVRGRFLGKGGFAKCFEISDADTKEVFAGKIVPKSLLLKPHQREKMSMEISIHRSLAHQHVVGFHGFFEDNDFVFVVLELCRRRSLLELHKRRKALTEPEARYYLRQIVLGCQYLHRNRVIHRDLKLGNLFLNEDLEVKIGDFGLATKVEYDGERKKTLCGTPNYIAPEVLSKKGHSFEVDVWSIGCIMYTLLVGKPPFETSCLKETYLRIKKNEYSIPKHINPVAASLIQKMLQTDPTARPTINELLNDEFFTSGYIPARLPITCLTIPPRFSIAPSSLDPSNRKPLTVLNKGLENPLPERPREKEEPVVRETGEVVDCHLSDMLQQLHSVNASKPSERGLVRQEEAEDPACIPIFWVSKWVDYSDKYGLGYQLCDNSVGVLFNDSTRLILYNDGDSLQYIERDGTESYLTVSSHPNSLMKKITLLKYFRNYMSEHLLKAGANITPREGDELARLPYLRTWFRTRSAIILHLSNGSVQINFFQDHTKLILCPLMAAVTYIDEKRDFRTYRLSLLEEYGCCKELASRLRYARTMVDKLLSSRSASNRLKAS

This test addresses Serine/threonine-protein kinase PLK1 (Homo sapiens) (UniProt P53350). As to the kind of experiment: qHTS for Inhibitors of PLK1-PDB (polo-like kinase 1 - polo-box domain): Primary Screen. Further: nearly all actives have a fitted effect of over 65% in size. On max response, negative = inhibition: series mostly up to about 57 µM. The following applies: Plk1 PBD binding of FITC phosphopeptide, fluorescence polarization. The source says:
The polo-like kinase 1 (Plk1) is a member of a conserved subfamily of serine / threonine protein kinases that plays a pivotal roles in cell proliferation. It has a C-terminal non-catalytic region called the polo-box domain (PBD) that plays a crucial role in the subcellular localization of the Plk1. […] Furthermore, depletion of the overexpressed Plk1 by RNAi efficiently induces apoptotic cell death in cancer and reduces tumor growth in mouse xenograft models. Thus, targeting Plk1 is an appealing strategy for anti-cancer therapy. Therefore, this project aimed to screen the Molecular Libraries Small Molecule Repository (MLSMR) using a novel approach to find inhibitors that target the Plk1 PBD instead of the conventional N-terminal catalytic domain. This project employed a fluorescence polarization (FP) assay using a FITC-conjugated phospho-9-mer (p-9-mer) peptide and purified human Plk1 PBD protein. The identified small molecule inhibitors of Plk1 PBD can then further be developed into useful tools for biomedical and clinical research that complements or replaces current relevant disease therapy. NIH Chemical Genomics Center [NCGC] NIH Molecular Libraries Probe Centers Network [MLPCN] MLPCN Grant: MH100728 Assay Submitter (PI): Kyung Lee, NCI
Four microliter of 25 nM FITC-p-9-mer + 60 nM Plk1 PBD in buffer solution (final concentrations 25 nM and 60 nM respectively) or 4 uL of 25 nM FITC-p-9-mer (final concentration 25 nM) in buffer will be dispensed into a 1,536 Greiner medium-binding black solid plate. Small molecules at final concentrations of 18 nM to 57 uM and positive control phospho-9-mer (sequence: Ac-PPLHSpTAI-NH2) at final concentrations 26 nM to 57 uM and phospho-13-mer (sequence: Ac-[…]pTAI-NH2) at final concentrations of 1 nM to 2.3 uM will be pin-transferred (23 nL) to the plate via a Kalypsys pin-tool robotics equipped with a 1,536-pin array. The reaction plate will be centrifuged for 1 min at 1000 rpm and incubated at room temperature for 10 min. The FITC fluorescence signals will be read using the PerkinElmer ViewLux plate reader at 480 / 20 nm excitation and 540 / 20 nm S and P polarization emission wavelengths. Reagent bottles will be kept submerged into 4 °C recirculating chiller bath and all liquid lines will be covered with aluminum foil to minimize degradation. Library plates will be screened starting from the lowest to the highest concentrations to minimize compound carryover. Vehicle only plates, with DMSO being pin-transferred instead of compound solutions, will be included regularly throughout the screen to record any systematic shifts in assay signal.
`Cc1cccc(CS(=O)(=O)c2ncc(Cl)c(C(=O)Nc3ccc(F)cc3)n2)c1`: the Potency was 16.8 µM (active).

Turning to `CCOC(=O)C(=O)Nc1nc(-c2ccccc2)c(CC)s1`, the max response, negative = inhibition is -16.3%.

As for `Cc1cc(C(=O)CC#N)c(C)n1-c1c(C)n(C)n(-c2ccccc2)c1=O`, the Potency is 21.2 µM (active).

Regarding `COc1ccc(-c2ccc(C(=O)NCCN3CCOCC3)c3occc23)c(C)c1`, the max response, negative = inhibition was -10.9%. Take `Cc1cc(C(=O)N2CCCC2(C)C(=O)O)c(C)o1` (configuration not stated): the max response, negative = inhibition was -5.24%. For the molecule `COc1ccc(Cc2n[nH]c(=S)n2NC(=O)Nc2ccc(C)cc2)cc1`, the max response, negative = inhibition was -9.65%. The same measure, in the same setting: under `CCN(CC(=O)Nc1cccc(S(=O)(=O)N2CCCCC2)c1)Cc1ccccc1` stands 1.36%. With `COc1ccc(Cl)cc1NC(=O)CCS(=O)(=O)c1ccc(Br)cc1`, the Potency is 15 µM (active).

Consider `Cc1ccc(N(C(=O)C(F)(F)F)C(C(=O)NC2CCCCC2)c2ccncc2)cc1C` (configuration not stated), for which the Potency was 11.9 µM (active). On to `Cc1sc2ccccc2c1CNC[C@H]1O[C@@H](n2ccc(=O)[nH]c2=O)[C@H](O)[C@@H]1O`, for which the max response, negative = inhibition was 2.69%. Same read-out and setting: under `CC1CCN(c2nc3c(c(=O)[nH]c(=O)n3C)n2CCCc2ccccc2)CC1` stands -10.5%; under `Cc1c(NC(=O)COC(=O)/C=C/c2cccc(F)c2)c(=O)n(-c2ccccc2)n1C`, -2.07%.

Regarding `CCOC(=O)c1c(-n2cnnn2)sc(C)c1C`, the Potency was 26.7 µM (active). The same measure, in the same setting: as for `Cc1c(NC(=O)CSc2cccc3cccnc23)c(=O)n(-c2ccccc2)n1C`, the figure is 16.8 µM (active). As for `O=C(Nc1nc(-c2ccncc2)cs1)C1COc2ccccc2O1` (configuration not stated), the Potency is 3.36 µM (active). Consider `Cn1c(Nc2ccc(F)cc2)nc2cc(-c3ccsc3)sc2c1=O`, for which the max response, negative = inhibition was -9.36%. Same read-out and setting: under `CC(Sc1ccc(S(=O)(=O)N2CCN(C)CC2)cn1)C(=O)NC1CCCC(C)C1C` (configuration not stated) stands -3.15%. In the case of `Cc1ccc2c(c1)C(c1ccccc1)N(C(=O)c1ccc(S(=O)(=O)N3CCOCC3)cc1)CC(=O)N2` (configuration not stated), the Potency was 23.8 µM (active).

With `O=C(CSc1nc2[nH]ncc2c(=O)[nH]1)Nc1ccc(F)cc1`, the max response, negative = inhibition was -1.42%. On the same count and under the same terms, under `OC[C@@H]1CN(Cc2cccs2)C[C@H](n2cnc3c(NC4CCCC4)ncnc32)O1` stands -8.04%; under `COc1ccc(C(CNC(=O)CSc2ccccc2)N2CCOCC2)cc1` (configuration not stated), -29.4%; under `O=C(CSc1ncn[nH]1)Nc1nc2c(F)c(F)c(F)cc2s1`, -14.3%. Same read-out and setting: under `CC1(C(=O)Nc2cccc3cccnc23)CCN1C(=O)CCC1CCCC1` (configuration not stated) stands 0.774%. For `Cc1sc(NC(=O)c2ccc3ncsc3c2)c(C(N)=O)c1C`, the max response, negative = inhibition is -11%. Turning to `CCCCN1CC(C)(C)[C@H](CC(=O)Nc2ccc(Br)cc2)C1=O`, the max response, negative = inhibition was 2.01%. On the same count and under the same terms, under `CC(=O)Nc1cccc(-c2cc3nc(NCc4cccnc4)n(C)c(=O)c3s2)c1` stands -0.405%; under `O=C(Nc1ccc(N2CCOCC2)cc1)c1ccc(-c2ccccc2[N+](=O)[O-])o1`, -4.38%. Regarding `CCn1c(CSc2ncccn2)nnc1SCC(=O)N1c2ccccc2CC1C` (configuration not stated), the max response, negative = inhibition was -13%. Still for that read-out and setting: as for `CCCCCc1c(Cc2ccccc2)ncn1CCc1ccccc1OC`, the figure is -12.9%; as for `CCN1C(=O)C(CC(=O)Nc2cc(C)ccc2C)SC1=Nc1ccc(S(N)(=O)=O)cc1` (configuration not stated), -2.89%; as for `CCOc1cc(C)ccc1OCc1nnc(SCC(=O)Nc2cccc(C(=O)O)c2)n1-c1ccccc1`, -7.97%. Same read-out and setting: under `CCCCC[C@@H]1C=C(C(=O)OCC)[C@H](c2ccccc2)N1S(=O)(=O)c1ccc(C)cc1` stands -0.281%; under `COC(=O)c1ccc2c(c1)S(=O)(=O)NC2C` (configuration not stated), -7.33%.

Turning to `CC(C)c1cccc(-c2csc(C(O)c3ccccc3)n2)c1` (configuration not stated), the max response, negative = inhibition was -9.83%.

Regarding `O=C1c2ccccc2C(c2nc3ccccc3[nH]2)N1c1ccccc1` (configuration not stated), the max response, negative = inhibition was 3.28%. The same measure, in the same setting: under `CCOC(=O)C1=CC[C@@H](c2ccncc2)N(S(=O)(=O)c2ccc(C)cc2)C1` stands -3.59%. Regarding `CN(C)CCOC1c2ccccc2-c2ccccc21`, the Potency was 29.9 µM (active). Turning to `CCc1nc2c(OCCOc3ccccc3)cccn2c1N(C)C(=O)c1ccccc1F`, the max response, negative = inhibition is -11.2%. As for `O=C(NNC(=S)Nc1ccccc1)c1cccc(S(=O)(=O)N2CCOCC2)c1`, the max response, negative = inhibition is 2.12%. Still for that read-out and setting: as for `CCOc1ccc(Cl)cc1-c1cc(C(=O)NCc2cccs2)[nH]n1`, the figure is -0.638%. For `O=C(Nc1cccc2ccccc12)NC1CC1`, the max response, negative = inhibition was -14.1%. Turning to `C=CCn1c2c(c3ccccc31)CCC2`, the max response, negative = inhibition was -9.68%.
